According to PubChem BioAssay (NCI):
Compounds without any hit were thinned out: in the full panel of roughly 83,000, 20% have a hit.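 Cell lines were cultured in 96-well plates, exposed to a single compound concentration, and assessed for percent growth 48 hours later.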 Unmarked numbers belong to inactive results. Calls of active or inactive are those of the source. How the source made its calls: active means growth percent below 10; inactive means the rest.

How the values were obtained:
Test in all cases: NCI-60 one-dose screen, 48 h (100 = growth as untreated, 0 = no growth, -100 = all killed)
Conditions in all cases: 10 µM unless noted
NCI/ADR-RES ovarian = system: NCI/ADR-RES ovarian
T-47D breast = system: T-47D breast
BT-549 breast = system: BT-549 breast
MDA-MB-435 melanoma = system: MDA-MB-435 melanoma
SW-620 colon = system: SW-620 colon
MCF7 breast = system: MCF7 breast
HCT-116 colon = system: HCT-116 colon
HCC-2998 colon = system: HCC-2998 colon
KM12 colon = system: KM12 colon

| SMILES | growth (NCI/ADR-RES ovarian) | growth (T-47D breast) | growth (BT-549 breast) | growth (MDA-MB-435 melanoma) | growth (SW-620 colon) | growth (MCF7 breast) | growth (HCT-116 colon) | growth (HCC-2998 colon) | growth (KM12 colon) |
| --- | --- | --- | --- | --- | --- | --- | --- | --- | --- |
| COc1cc(C=Nc2cccc(Br)c2)ccc1N(CCCl)CCCl | 80.7% | 91.3% | 85.5% | 103% | 74.5% | 66.6% | 87% | 60.1% | 40.6% |
| COc1ccc(/C=C\c2cc(OC)c(OC)c(OC)c2)cc1OCC(=O)Nc1nc2ccc(C(F)(F)F)cc2s1 | -11.8% (active) | 37.7% | 43.1% | -34.9% (active) | 28.3% | 15.1% | 13.8% | 64.7% | 17.9% |
| Cn1cc(C2=C(c3cn(C4CCN(Cc5ccccn5)CC4)c4ccccc34)C(=O)NC2=O)c2ccccc21 | 84.4% | 54.5% | 78.3% | 47.6% | 47.8% | 76.1% | 38.2% | 31.4% | 57.2% |
| Cc1cc(-c2nc3cc(F)ccc3[se]2)cc(F)c1N | 98.7% | 14.2% | 84.4% | 101% | 90.7% | 2.88% (active) | 71.2% | 35.5% | 61.2% |
| O=C(Nc1ccc(Br)cc1)c1cc(Br)cc(Br)c1O | -6.08% (active) | -2.63% (active) | -28% (active) | 1.23% (active) | -15.7% (active) | 8.07% (active) | -13.9% (active) | 52.1% | -44.2% (active) |
| O=C1N[C@@H]2[C@@H](O)[C@@H](O)[C@H](O)C[C@H]2c2cc3c(c(O)c21)OCO3 | 1.95% (active) | -8.46% (active) | -12.5% (active) | -42.2% (active) | -0.0451% (active) | 1.73% (active) | -1.49% (active) | -22.8% (active) | -11.5% (active) |
| C[S+]1C=Cc2ccccc2C1c1ccc(Cl)cc1 (configuration not stated) | 101% | 89.9% | 85.6% | 75% | 112% | 84.5% | 81.6% | 103% | 1.91% (active) |
| CC(=O)O[C@H]1CC[C@@]2(C)C(=CC[C@H]3[C@@H]4C[C@@H](N5CC5)[C@H](C(C)=O)[C@@]4(C)CC[C@@H]32)C1 | 92.9% | 88.3% | 100% | 99.9% | 89.6% | 72.8% | 85.9% | 106% | 106% |
| COc1ccc2c(c1)c(-c1nc(-c3cn(C)c4ncccc34)cs1)cn2CCCCN1CCCCC1 | 5.12% (active) | 61% | 85.1% | -88.9% (active) | -64.3% (active) | -76.5% (active) | -93% (active) | 95.3% | -68.7% (active) |
| C/C(=C\c1cc(C(F)(F)F)nn1CCNC(=O)OC(C)(C)C)[C@@H]1C[C@@H]2O[C@]2(C)CCC[C@H](C)[C@H](O)[C@@H](C)C(=O)C(C)(C)[C@@H](O)CC(=O)O1 | 28% | 57.8% | 73.2% | -27.6% (active) | 34.7% | 31.2% | 23.3% | 57.3% | 20.3% |
| O=C1NC(=O)C(=Cc2ccc(OCCCCC3CCCCC3)c(Cl)c2)C(=O)N1 | 107% | 91.6% | 95.1% | 102% | 98% | 88.8% | 91.3% | 102% | 104% |
| CCCCCCCCC(CO)NCCc1ccccc1 (configuration not stated) | 112% | 96% | 114% | 103% | 96.2% | 103% | 78.8% | 111% | 99.9% |
| COC1=CC(=O)O[C@@H](/C=C/c2ccc3c(c2)OCO3)C1 | 95.7% | 93.2% | 95% | 100% | 104% | 99.7% | 105% | 111% | 103% |
| CCOC(=O)N[C@H]1CCc2c(Br)c(OC)c(OC)c(OC)c2-c2ccc(SC)c(=O)cc21 | 11.8% | 42.6% | 3.55% (active) | -54.2% (active) | 16.7% | 10.8% | -5.72% (active) | 14.6% | -8.71% (active) |
| O=C1CNC(c2ccccc2)c2cc(Cl)ccc2N1 (configuration not stated) | 100% | 88.4% | 122% | 108% | 97.2% | 97.8% | 97% | 106% | 91.2% |
| CC[C@H](C)[C@H](NC(=O)c1cccn1C)C(=O)N(C)[C@H](C[C@@H](OC(C)=O)c1nc(C(=O)N[C@@H](Cc2ccccc2)C[C@H](C)C(=O)OC)cs1)C(C)C | 7.66% (active) | 64% | -27% (active) | -18.2% (active) | 26.2% | 15% | -3.74% (active) | 18.4% | 10% |
| CCCCOc1ccc(C(N)Cc2ccccc2)cc1 (configuration not stated) | 105% | 92.5% | 101% | 43.2% | 87.5% | 81.7% | 86.4% | 29.9% | 98.5% |
| COC(=O)CCC1=C(C)c2cc3[n-]c(cc4nc(cc5[n-]c(cc1n2)c(CCC(=O)OC)c5C)C=C4C)cc3C.[Cd+2] | 83.5% | 42.7% | -31.9% (active) | 23.1% | 25.3% | 26.9% | 79.8% | 95.9% | 13.3% |
| CC[C@@H]1[C@@H](C)O[C@@](O)([C@@H](C)[C@H](O)[C@H](C)[C@H]2OC(=O)/C=C/C=C/[C@H](C)[C@@H]([C@@H](C)[C@@H](O)[C@H](C)[C@@]3(O)C[C@@H](O[C@H]4C[C@@H](O)[C@H](O)C(C)O4)[C@H](CC)[C@@H](C)O3)OC(=O)/C=C/C=C/[C@@H]2C)C[C@H]1O[C@@H]1C[C@@H](O)[C@H](O)C(C)O1 (some centres not stated) | -64.3% (active) | -63% (active) | -90.5% (active) | -97% (active) | -85.3% (active) | -69.2% (active) | -81.2% (active) | -74.7% (active) | -94.7% (active) |
| Nc1cc2nc3ccccc3nc2cc1N | 94.8% | 52.7% | 94% | 109% | 98% | 23.5% | 74.9% | 96.8% | 91.6% |
| CN(C)C(=O)Oc1ccc(Br)cc1 | 106% | 92.4% | 103% | 104% | 109% | 88.7% | 103% | 108% | 101% |
| CN(C)C(=O)Oc1ccccc1-c1ccccc1 | 102% | 93.3% | 90.7% | 112% | 109% | 105% | 111% | 96.1% | 103% |
| CCCCCSC1C2C(=O)C(Br)=CC13CCNc1c(O)c4c5c(c13)=[N+]2CCC=5C=N4 (configuration not stated) | 29.1% | -48.2% (active) | 36.1% | -81.1% (active) | -54.5% (active) | -54.9% (active) | -92.3% (active) | -68.4% (active) | 2.34% (active) |
| C=C1[C@@H](C)[C@H]2[C@H](Cc3ccccc3)NC(=O)[C@]23[C@@H](O)/C=C/[C@@](C)(O)C(=O)[C@@H](C)C/C=C/[C@H]3[C@@H]1O | 94.6% | 48.3% | 63.1% | 80.5% | 41.8% | 63.8% | 50.1% | 62.4% | 81.5% |
| CC1(C)N=C(N)N=C(N)N1c1ccc(CCC(=O)Nc2ccc(S(=O)(=O)F)cc2)c(Cl)c1 | 58.4% | 70.5% | 51% | 37.7% | 24.8% | 15.1% | 26.8% | 14.3% | 12.2% |
| CC(=O)Nc1ccc(NC(=O)c2ccc([As](O)O)cc2)cc1 | 101% | 48.3% | 113% | 99.8% | 87.9% | 85% | 101% | 112% | 124% |
| CCCCCN(CCCCC)CC(O)c1cc(Cl)ccc1OC (configuration not stated) | 32.4% | 35% | 79.8% | 42.8% | 25% | 15.8% | 4.09% (active) | 17.2% | 29.8% |
| C#Cc1ccc2c(c1)C(c1ccccc1)=NCC(=O)N2C | 17.1% | 51.6% | 45.2% | 11.4% | 30.6% | 18.4% | 18.9% | 70.5% | 28.8% |
